Only a selection was taken, and hits are over-represented in it overall.
IDE exosite FP: displaces the probe from the exo-site of human IDE | P14735 | z-score at 20 µM | 17,000 compounds, 6.3% hits | purified IDE, FL-6b probe fluorescence polarization; stronger effect = lower value;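 active = z-score of -3 or lower, meaning strong loss of probe binding signal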;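 also: His-tagged human IDE residues 42-1019 made in E. coli with 30 nM FL-6b probe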
* = called active by the depositor; ! = not active in a repeat.

SMILES	IDE exosite FP
CN(C)C(=O)C[C@H]1C[C@@H]2c3cc(NC(=O)c4cccnc4)ccc3O[C@@H]2[C@@H](CO)O1	-0.27
O=C(c1cnccn1)N1CC(=O)N2[C@H](CO)[C@@H](c3ccc(-c4ccc(F)cc4)cc3)[C@@H]2C1	2.6
O=C(CC1CC1)N1CC(=O)N2[C@H](C1)[C@@H](c1ccc(C#Cc3ccc(F)cc3)cc1)[C@@H]2CO	0.15
O=C(C1CC1)N1CC(=O)N2[C@H](CO)[C@H](c3ccc(C#Cc4cccc(F)c4)cc3)[C@H]2C1	-9.6*
O=C(C1CCCC1)N1CC(=O)N2[C@H](C1)[C@H](c1ccc(-c3ccccc3F)cc1)[C@@H]2CO	-2.9
Cc1noc(C)c1NC(=O)N(C)C[C@@H]1Oc2cc(C#CCN(C)C)ccc2S(=O)(=O)N([C@H](C)CO)C[C@@H]1C	-1.9
COc1ccc(-c2ccc3n(c2=O)C[C@@H]2[C@@H](CO)[C@H](C(=O)N4CCOCC4)N[C@H]32)cc1	-0.72
Cc1ccccc1-c1ccc(C2[C@H]3CNC[C@@H]2N3C(=O)Nc2ccc(F)cc2)cc1 (stereo not given in full)	-0.67
COCC(=O)N1CC(=O)N2[C@@H](CO)[C@H](c3ccc(-c4ccccc4F)cc3)[C@@H]2C1	0.036
CC(C)CC#Cc1ccc([C@H]2[C@@H](CO)N3C(=O)CN(C(=O)c4cnccn4)C[C@@H]23)cc1	1.6
COc1ccc(C#Cc2ccc([C@H]3[C@@H](CO)N4C(=O)CN(C(C)=O)C[C@H]34)cc2)cc1	1.7
N#C[C@@H]1[C@@H](c2ccc(-c3ccncc3)cc2)[C@@H](CO)N1C(=O)C1CCOCC1	2.6
COc1cccc(-c2ccc([C@H]3[C@@H](CO)N4C(=O)CN(C(=O)c5cccnc5)C[C@@H]34)cc2)c1	-1.8
N#C[C@H]1[C@@H](c2ccc(C3=CCCCC3)cc2)[C@@H](CO)N1C(=O)C1CCOCC1	2.1
COCC(=O)N1CC(=O)N2[C@@H](CO)[C@H](c3ccc(-c4ccccc4)cc3)[C@@H]2C1	-0.89
O=C(C1CC1)N1CC(=O)N2[C@H](CO)[C@@H](c3ccc(C#CC4CCCC4)cc3)[C@H]2C1	2.1
CCCC#Cc1ccc([C@@H]2[C@H]3CN(S(=O)(=O)CC)CCCCN3[C@H]2CO)cc1	-0.062
COc1ccc(-c2ccc([C@H]3[C@H]4CN(CC5CCOCC5)CCCCN4[C@H]3CO)cc2)cc1	0.75
Cc1noc(C)c1NC(=O)N1C[C@@H](O)COC[C@@H]2O[C@H](CC(=O)N[C@H]3CCN(Cc4ccccc4)C3)CC[C@H]21	0.14
O=S(=O)(c1ccccc1)N1CCCCN2[C@@H](CO)[C@@H](c3ccc(C#Cc4cccnc4)cc3)[C@@H]2C1	1.6
CN(C)CC#Cc1ccc([C@@H]2[C@H](CO)N3CCCCN(C(=O)CN(C)C)C[C@@H]23)cc1	4
CN(C)C(=O)c1cccc(-c2ccc([C@H]3[C@H](CO)N4C(=O)CN(C(=O)C5CCC5)C[C@@H]34)cc2)c1	0.83
Cc1ccccc1-c1ccc(C2[C@@H]3CN(C(=O)NC4CCCCC4)C[C@H]2N3)cc1 (stereo not given in full)	-8.2*!
CC(=O)N1CCCCN2[C@@H](CO)[C@H](c3ccc(C#Cc4ccccc4F)cc3)[C@@H]2C1	-0.29
CO[C@@H]1CN(C)C(=O)c2cc(NC(C)=O)ccc2OC[C@@H](C)N(Cc2ccncc2)C[C@H]1C	-0.2
SMILES	IDE exosite FP
CCC(=O)N1CC(=O)N2[C@H](C1)[C@H](c1ccc(-c3ccccc3F)cc1)[C@@H]2CO	-3.5*
CC(C)C#Cc1ccc([C@@H]2[C@@H](CO)N3C(=O)CN(S(=O)(=O)c4ccccc4)C[C@H]23)cc1	-1
CCCC#Cc1ccc([C@H]2[C@@H](CO)N3CCCCN(Cc4cncnc4)C[C@H]23)cc1	-1.8
CCCC#Cc1ccc([C@H]2[C@H](CO)N3CCCCN(C(=O)NC4CCCC4)C[C@@H]23)cc1	-8.2*
Cn1cnc(S(=O)(=O)N2CCCCN3[C@H](CO)[C@H](c4ccc(C5=CCCCC5)cc4)[C@@H]3C2)c1	-0.73
CN1C(=O)c2cc(NC(=O)c3cnccn3)ccc2OC[C@@H]2O[C@H](CC(=O)N[C@H]3CCN(Cc4ccccc4)C3)CC[C@H]21	-0.92
CN1C(=O)c2cc(NC(=O)c3cccc(F)c3)ccc2OC[C@H]2O[C@H](CC(=O)NCC3CCCCC3)CC[C@H]21	-3.2*!
CN(C)C(=O)c1ccc(-c2ccc([C@@H]3[C@@H](CO)N4C(=O)CN(C(=O)C5CC5)C[C@H]34)cc2)cc1	3.2
COc1ccc(-c2ccc([C@@H]3[C@@H](CO)N4C(=O)CN(C(=O)NC(C)C)C[C@H]34)cc2)cc1	-2.7
O=C(Cc1ccccc1)N1CC(=O)N2[C@H](C1)[C@H](c1ccc(C3=CCCC3)cc1)[C@@H]2CO	0.16
CO[C@H]1CN(C)C(=O)c2ccc(NC(=O)Nc3ccccc3F)cc2OC[C@@H](C)N(CC2CC2)C[C@H]1C	-0.2
